In the library only some 19% were active in any assay of this set; here they are far more common.
HT1080NT lethal: kills 2HG-producing HT-1080-NT fibrosarcoma cells | HT-1080-NT fibrosarcoma viability, CellTiter-Glo ATP luminescence, 48 h | Potency, µM (titrated, usually from 46.1 µM), inactives show top-dose activity, negative = less viability, most hits filed as cytotoxic | hit rate 1.6% among 360,000 | AID 686970;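 further: NT is the 2HG producing partner of a matched IDH1 knockdown line; potency means the concentration at half of the fitted maximal effect; 0% = DMSO-treated cells and -100% = media-only wells without cells; nearly all actives have a fitted effect of over 55% in size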
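Viability of the 2HG-overproducing fibrosarcoma line after 48 hours of compound exposure at 37 degrees C was determined by luminescence with CellTiter-Glo, and concentration-effect curves were then fitted and categorized.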
uPA generation: inhibitors of cell surface uPA generation. cell surface uPA generation assay, qHTS. hit rate 0.31% among 330,000. Potency, µM (titrated, usually from 38.3 µM), for inactives: at the highest dose activity change, negative = inhibition, hits mostly inhibitors; active means well fitted inhibition curve with a large enough effect; inconclusive means small, poorly fitted or top-dose-only effect; inactive means no such curve, though single readings can be large or run the other way; tested in mouse RAW 264.7 cells; further: potency means the concentration at half of the fitted maximal effect; nearly all actives have a fitted effect of over 55% in size
IL-1B inflam inh: inflammasome signaling inhibition, IL-1 beta readout. THP-1 LPS/ATP IL-1B secretion, AlphaLISA, 16 h; stronger effect = lower value. activity change, % at 57.5 µM. hit rate 4.7% among 360,000. AID 743279; in the data active means activity change below about -50%; inconclusive means mostly about -30% to -49%
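THP-1 cells pretreated 1 hr with compounds (up to 57.5 uM final), then stimulated with LPS (250 ng/mL final) plus ATP (1.25 mM final); secreted IL-1B measured by AlphaLISA after 16 hr, decreased signal indicating inhibition.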
HT1080 IDH1KD tx: HT-1080 IDH1 knockdown cell toxicity (counter line) | AID 686971 | HT-1080 IDH1 knockdown viability, ATP luminescence, 48 h | hit rate 2% among 360,000 | Potency, µM (series often up to 46.1 µM), for the others: at the highest dose activity, negative = toxicity, usual class: cytotoxic;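 further: potency means the concentration at half of the fitted maximal effect; 0% = DMSO wells and -100% = cell-free medium wells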
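Luminescent ATP read-out (CellTiter-Glo, 10 min at room temperature) after 48 h compound exposure at 37 °C gave viability of IDH1-knockdown HT-1080 cells. Activity was normalised to DMSO and cell-free wells, then fitted as concentration-response curves.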
DT40 TDP1 CPT: DT40-hTDP1 cell growth loss with CPT | chicken DT40 Tdp1-/-;hTDP1 cells + 20 nM CPT, ATP luminescence, 48 h | Potency, µM (doses to about 46.2 µM), inactives show at the top dose activity change, negative = growth inhibition, usual class: inhibitors | hit rate 12% among 420,000; further: potency means the concentration at half of the fitted maximal effect; nearly all actives have a fitted effect of over 55% in size
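Chicken DT40 Tdp1-/- cells stably complemented with human TDP1 were seeded at 400 cells/well in medium containing 20 nM camptothecin, exposed to pin-transferred compounds, and grown at 37 °C for at least 48 hr. Viability was read as ATP luminescence.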
TDP1 cell noCPT: qHTS for Inhibitors of human tyrosyl-DNA phosphodiesterase 1 (TDP1): qHTS in cells in absence of CPT; AID 686978, 2013; Potency, µM (highest dose often 46.2 µM), inactives show at the top dose activity change, negative = growth inhibition, most hits filed as inhibitors; hit rate 15% among 420,000; DT40 Tdp1-/- hTDP1 cells, no CPT, ATP luminescence, 48 h; further: potency means the concentration at half of the fitted maximal effect; nearly all actives have a fitted effect of over 55% in size
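Growth kinetics read by CellTiter-Glo luminescence after ≥48 hr at 37 °C. Cells: DT40 Tdp1-/- stably carrying human TDP1, 400 per well, compound exposure in the absence of CPT (DMSO vehicle).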
* marks the source's active call; other numbers are inactive results. Unless noted, the call rests on the fitted dose curve; in most records, active means well fitted curve in the direction sought with a large enough effect; inconclusive means small, poorly fitted or top-dose-only effect, or another doubt; inactive means no such curve, though single readings can be large; an effect the other way counts as inactive or inconclusive. Unless noted, on the % scale 0 is the no-effect control and ±100 the full control effect.

Results for CCCCCNC(=O)C(c1ccncc1)n1c(=O)c(-c2cc3ccccc3[nH]2)nc2ccccc21 (stereo not given) ?
HT1080NT lethal: inconclusive; IL-1B inflam inh: inconclusive; HT1080 IDH1KD tx: 16µM*; DT40 TDP1 CPT: 16µM*; TDP1 cell noCPT: inconclusive

What do the screens show for `CC(C)C(Br)C(=O)NC(N)=O` (stereo not given)?
DT40 TDP1 CPT: 12%; TDP1 cell noCPT: 2%

What do the screens show for `CN1C2CCC1CC(OC(c1ccccc1)c1ccccc1N)C2` (stereo not given)?
HT1080NT lethal: -22%; uPA generation: -4%; IL-1B inflam inh: -19; HT1080 IDH1KD tx: inconclusive; DT40 TDP1 CPT: inconclusive; TDP1 cell noCPT: inconclusive

Results for CC(Cc1ccccc1)[n+]1cc(/N=C(\[O-])N(C)C)on1 (stereo not given) ?
HT1080NT lethal: 6%; uPA generation: -2%; IL-1B inflam inh: -20; HT1080 IDH1KD tx: 9%; DT40 TDP1 CPT: -7%; TDP1 cell noCPT: 3%

How did O=C(Oc1ccc2ccc(OC(=O)N3CCCCCC3)cc2c1)N1CCCCCC1 do in these assays?
HT1080NT lethal: 4%; uPA generation: 3%; IL-1B inflam inh: 22; HT1080 IDH1KD tx: 2%; DT40 TDP1 CPT: 12µM*; TDP1 cell noCPT: 21µM*

How did CN1CCN(c2cc3c(cc2F)c(=O)c(C(=O)O)cn3-c2ccc(F)cc2)CC1 do in these assays?
DT40 TDP1 CPT: 11µM*; TDP1 cell noCPT: 24µM*

Results for CC1CCCC(=O)CCC/C=C/c2cc(O)cc(O)c2C(=O)O1 (stereo not given) ?
DT40 TDP1 CPT: 3%; TDP1 cell noCPT: -15%

What do the screens show for `O=S(=O)(Nc1c(O)ccc2ccccc12)c1ccc(F)cc1`?
HT1080NT lethal: inconclusive; uPA generation: 2%; IL-1B inflam inh: inconclusive; HT1080 IDH1KD tx: -17%; DT40 TDP1 CPT: inconclusive; TDP1 cell noCPT: inconclusive

Results for CCCCCn1c(=O)c(C(=O)Nc2nc(CC(=O)OCC)cs2)c(O)c2ccccc21 ?
HT1080NT lethal: 11%; uPA generation: 9%; IL-1B inflam inh: -3; HT1080 IDH1KD tx: 8%; DT40 TDP1 CPT: 4.1µM*; TDP1 cell noCPT: 4.6µM*

How did CC(C)(C)N1CC(C(=O)c2ccccc2)C1c1ccccc1 (stereo not given) do in these assays?
HT1080NT lethal: -7%; uPA generation: -8%; IL-1B inflam inh: -80*; HT1080 IDH1KD tx: inconclusive; DT40 TDP1 CPT: -21%; TDP1 cell noCPT: -3%

What do the screens show for `CC(C)[C@]12CC(=O)[C@H](C)[C@H]1C2`?
HT1080NT lethal: 24%; uPA generation: -6%; IL-1B inflam inh: 13; HT1080 IDH1KD tx: 9%; DT40 TDP1 CPT: 5%; TDP1 cell noCPT: -11%

What do the screens show for `CC(C)N1CCN(Cc2cccc([N+](=O)[O-])c2)CC1`?
HT1080NT lethal: 14%; uPA generation: -1%; IL-1B inflam inh: 16; HT1080 IDH1KD tx: 11%; DT40 TDP1 CPT: 22%; TDP1 cell noCPT: -10%

Results for CC(=NCCCn1ccnc1)c1c(O)n(C2CCCCC2)c(=O)[nH]c1=O ?
HT1080NT lethal: 0%; uPA generation: -1%; IL-1B inflam inh: 2; HT1080 IDH1KD tx: -5%; DT40 TDP1 CPT: 9%; TDP1 cell noCPT: -16%

Results for O=[N+]([O-])c1cccc(CN2CCN(Cc3ccc(Cl)cc3)CC2)c1 ?
HT1080NT lethal: -23%; uPA generation: -6%; IL-1B inflam inh: -21; HT1080 IDH1KD tx: -7%; DT40 TDP1 CPT: inconclusive; TDP1 cell noCPT: 16µM*

What do the screens show for `Cc1cccc(OCC(O)CN2CC2)c1` (stereo not given)?
HT1080NT lethal: 3%; IL-1B inflam inh: inconclusive; HT1080 IDH1KD tx: 16%; DT40 TDP1 CPT: 3.7µM*; TDP1 cell noCPT: 6.5µM*

High-throughput results as filed in PubChem BioAssay.
